Laboratory results reported in PubChem BioAssay AID504339 (National Center for Advancing Translational Sciences (NCATS), 2011).
Among all 390,000 compounds or so, about 17,000 (4.4%) were called active. Where a call stands in place of a potency, no number is given. Not shown: some 8% with an inconclusive outcome. The call rests on the fitted dose curve; in most records, active means well fitted inhibition curve with a large enough effect; inconclusive means small, poorly fitted or top-dose-only effect; inactive means no such curve, though single readings can be large or run the other way. The full list was thinned out, with actives kept by preference.

Target: Lysine-specific demethylase 4A (Homo sapiens) (UniProt O75164)
Sequence (O75164 whole entry, looked up, the tested form may be a part): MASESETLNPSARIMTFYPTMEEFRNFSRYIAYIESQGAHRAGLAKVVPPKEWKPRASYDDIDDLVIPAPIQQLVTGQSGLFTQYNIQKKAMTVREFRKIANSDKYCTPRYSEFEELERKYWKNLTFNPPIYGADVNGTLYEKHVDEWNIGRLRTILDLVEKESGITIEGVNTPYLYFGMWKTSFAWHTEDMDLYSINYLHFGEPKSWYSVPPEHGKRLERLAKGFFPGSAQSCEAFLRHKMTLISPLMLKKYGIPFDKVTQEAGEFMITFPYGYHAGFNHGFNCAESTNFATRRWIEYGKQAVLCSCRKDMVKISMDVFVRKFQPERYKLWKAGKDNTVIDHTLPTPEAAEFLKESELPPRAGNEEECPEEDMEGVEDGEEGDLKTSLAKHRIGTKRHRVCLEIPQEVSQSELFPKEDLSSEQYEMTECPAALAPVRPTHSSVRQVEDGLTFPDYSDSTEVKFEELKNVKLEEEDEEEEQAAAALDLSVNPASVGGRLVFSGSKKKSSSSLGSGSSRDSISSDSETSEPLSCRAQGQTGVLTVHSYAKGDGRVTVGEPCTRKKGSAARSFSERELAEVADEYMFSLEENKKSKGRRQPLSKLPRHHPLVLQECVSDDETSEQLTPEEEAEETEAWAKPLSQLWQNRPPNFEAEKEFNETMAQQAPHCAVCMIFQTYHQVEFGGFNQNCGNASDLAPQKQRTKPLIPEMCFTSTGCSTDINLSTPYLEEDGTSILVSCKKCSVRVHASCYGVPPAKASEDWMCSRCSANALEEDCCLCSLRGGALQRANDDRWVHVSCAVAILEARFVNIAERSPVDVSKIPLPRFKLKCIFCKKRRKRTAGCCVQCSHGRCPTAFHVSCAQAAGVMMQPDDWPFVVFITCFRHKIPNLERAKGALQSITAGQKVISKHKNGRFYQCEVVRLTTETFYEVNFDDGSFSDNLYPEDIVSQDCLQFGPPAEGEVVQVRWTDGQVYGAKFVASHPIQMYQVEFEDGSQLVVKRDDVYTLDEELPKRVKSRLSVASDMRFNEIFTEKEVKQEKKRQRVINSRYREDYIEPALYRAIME
Assay: qHTS Assay for Inhibitors of JMJD2A-Tudor Domain; further: nearly all actives have a fitted effect of over 50% in size
Details: AlphaScreen JMJD2A-Tudor / H3K4me3 peptide binding; series mostly up to 114 µM
From the text: JMJD2A is a jumonji-domain-containing lysine demethylase that uses Fe(II) together with 2-OG to effect oxidative demethylation of histones. Methylation is one of many […] modification that affect epigenetic transcription. […] It is proposed that the functions of JmjD2A binding to the histones, is to maintain marks after they are installed and to spread the modifications by […], establishing a self-propagating cycle for rapid methylation over a large area of chromatin. […] Thus, small molecule targeting of the JMJD2A-tudor domain interaction with its target methylhistone mark is expected to enable sophisticated experiments probing the fine regulatory pathways leading to selective demethylation of a given methyllysine locus based on the methylation state of adjacent histone marks. A quantitative high throughput AlphaScreen has been developed to identify small molecule inhibitors based on a protocol published by NCGC and SGC [4].
Although AlphaScreen has significant advantages with its utility in a variety of epigenetic target assays, the primary screening data provided in this deposition should be used with caution due to the prevalence of screening artifacts. The top compound concentration tested was high (>100uM) in this assay, which increases number of actives and potential artifacts. An AlphaScreen counterscreen is highly recommended to be run against any putative actives to eliminate non-specific artifacts. Alternatively, one can use other AlphaScreen assays in PubChem to filter out promiscuous hits.
[1] Lee, J. et al. Distinct binding modes specify the recognition of methylated histone H3K4 and H4K20 by JMJD2A-tudor. Nat Struct Mol Biol. 15(1); 109-11. 2008. PMID: 18084306
[2] Yasgar, et al. Compound Management for Quantitative High-Throughput Screening. JALA. 2008 Apr;13(2):79-89. PMID: 18496600
[3] Inglese, et al. Quantitative high-throughput screening: a titration-based approach that efficiently identifies biological activities in large chemical libraries. Proc Natl Acad Sci. 1;103(31):11473-8. 2006. PMID: 16864780
[4] Quinn et al. A homogeneous method for investigation of methyl-dependent protein-protein interactions in epigenetics. Nucleic Acids Res., 38(2):e11. 2010. PMID: […]
[5] Baell,Holloway. New substructure filters for removal of pan assay interference compounds (PAINS) from screening libraries and for their exclusion in bioassays. J Med Chem. 53(7):2719-40. 2010. PMID: 20131845
NIH Molecular Libraries Probe Production Network [MLPCN]
NIH Chemical Genomics Center [NCGC]
Structural Genomics Consortium (SGC)
To each well of a 1,536w plate, 2ul of JMJD2A-Tudor (final 100nM) and 1ul biotinylated histone peptide methylated at Lys4 [b-H3(1-18)K4me3] (final 50nM) were added in 1x PBS buffer, pH 7.4, containing 0.01% Tween-20, using a nanoliter dispenser. Formation of a protein-peptide complex proceeded at room temperature for 30 min. A Kalypsys pin-tool transferred 23nl of library compound solution in DMSO to each well. Following a 30 min incubation of the protein-peptide complex with compounds at room temperature, a mixture of 40 µg/mL each streptavidin-coated donor and nickel chelate acceptor AlphaScreen beads (final 10 µg/mL) was added in a 1ul dispense for a final volume of 4ul, followed by a brief centrifugation (1000 rpm, 1 min). Plates were incubated protected from the light for 20 min at room temperature. Microplates were then read on an EnVision multilabel plate reader using the 1,536 plate HTS AlphaScreen aperture (excitation time 80 ms, measurement time 240 ms).
Potency means the concentration at half of the fitted maximal effect.

Row | SMILES | Potency
1 | CCC(=O)N1CCc2cc(S(=O)(=O)NC(Cc3ccccc3)C(=O)NCc3ccccc3)ccc21 (stereo not drawn) | inactive
2 | COc1cccc(CNS(=O)(=O)c2ccc3c(c2)CC(C)N3C(=O)C2CCC2)c1 (stereo not drawn) | inactive
3 | Cc1ccc(-c2nn3c(=O)cc(CN4CCN(C(=O)Nc5cccc(C(F)(F)F)c5)CC4)nc3s2)cc1 | inactive
4 | Cc1ccc(NC(=O)NC(C)c2c(-n3cccc3)sc(C)c2C)c(C)c1 (stereo not drawn) | inactive
5 | COc1cc(C2/C(=C(\O)c3ccc4c(c3)CC(C)O4)C(=O)C(=O)N2c2nnc(C)s2)cc(OC)c1OC (stereo not drawn) | 44.7 µM (active)
6 | O=C(Nc1nnc(-c2ccccc2)o1)c1cccc(S(=O)(=O)N2CCOCC2)c1 | inactive
7 | CC(=O)c1ccc(NC(=O)c2nc3nc(C)cc(C(F)F)n3n2)cc1 | inactive
8 | CCc1ccc(NC(=O)c2cc3c(=O)n(Cc4cccnc4)ccc3nc2C)cc1 | inactive
9 | CC(C)Cc1nc(N2CCOCC2)c(C#N)c2c1CCC2 | inactive
10 | Cc1ccc(NC(=O)CSc2nc3c(c(=O)[nH]2)CN(Cc2ccc4c(c2)OCO4)CC3)cc1C | inactive
11 | Cc1cccc(C)c1-n1ncc(C(=O)NCCCN2CCCCC2)c1C1CCN(C(=O)OC(C)(C)C)CC1 | inactive
12 | CC(C)(C)c1ccc(NC(=O)COC(=O)CCc2nc3ccccc3c(=O)[nH]2)cc1 | inactive
13 | CCCCN=C1N/C(=C\c2ccco2)C(=O)N1c1ccccc1 | inactive
14 | COc1ccccc1CN1CCCC(N2CCN(c3ccc(F)cc3)CC2)C1 (stereo not drawn) | inactive
15 | COc1ccc(OC)c(NC(=O)CN2CCCN(Cc3cc(C)ccc3C)S2(=O)=O)c1 | inactive
16 | CCOC(=O)c1ccc(NC(=O)CS(=O)(=O)c2cn(CC)c3ccccc23)cc1 | 79.4 µM (active)
17 | O=C1CC(c2ccccc2)=NN1c1ccc([N+](=O)[O-])cc1 | 39.8 µM (active)
18 | COc1ccc(C(=O)NCCCN2CCOCC2)cc1Br | inactive
19 | Cc1cccc(N2CCN(C(=O)c3cc4c(=O)oc5ccccc5c4s3)CC2C)c1 (stereo not drawn) | inactive
20 | CCOC(=O)c1ccccc1NC(=O)c1sc2nc(-c3ccc(F)cc3)cn2c1C | inactive
21 | CCS(=O)(=O)C1=NSC2=NC(=O)/C(=C\c3ccc(OS(=O)(=O)c4ccccc4)cc3)C(=N)N21 | 44.7 µM (active)
22 | CC(=O)c1ccccc1NC(=O)C1CC(=O)N(c2ccc3c(c2)OCCO3)C1 (stereo not drawn) | inactive
23 | COc1ccccc1NC(=O)c1ccc2nc(N3C(=O)CCC3=O)sc2c1 | inactive

Row | SMILES | Potency
24 | Cc1ccccc1CNC(=O)CCc1cn(Cc2ccccc2C)c2ccccc12 | inactive
25 | COC(=O)c1ccccc1NC(=O)Cn1c(=O)n(-c2cccc(C(F)(F)F)c2)c(=O)c2c(C)c(C)sc21 | inactive
26 | CCOc1ccc(-n2c(C)nc3c(cnn3-c3ccc(C)cc3)c2=O)cc1 | inactive
27 | O=C(NCCc1ccccc1)c1ccc2c(c1)N(Cc1ccccc1)C(=O)c1ccccc1S2(=O)=O | inactive
28 | Cc1cc(C)cc(NC(=O)Cn2c(=O)c3ccccc3n3nncc23)c1 | inactive
29 | COC(=O)COc1ccc2c(c1C)O/C(=C\c1ccco1)C2=O | inactive
30 | Cc1cccc(NC(=O)C2CCCN2S(=O)(=O)c2cccc3nsnc23)c1C (stereo not drawn) | inactive
31 | O=C(NCCSc1ccccc1)c1ccco1 | inactive
32 | O=C1COc2ccc(S(=O)(=O)Nc3ccc(OC(F)(F)F)cc3)cc2N1 | inactive
33 | COc1ccc(N(Cc2ccc(N(C)C)cc2)C(=O)c2ccc(S(C)(=O)=O)cc2)cc1 | 63.1 µM (active)
34 | COc1ccc(-c2nc3ccccc3n2CCC(C)C)cc1OC | inactive
35 | CCOc1ccc(NC(=O)CC2C(=O)N(c3cccc(OC)c3)C(=O)N2C2CCCCC2)cc1 (stereo not drawn) | inactive
36 | Oc1c(C(c2ccc(F)cc2)N2CCN(Cc3ccccc3)CC2)sc2nc(-c3ccco3)nn12 (stereo not drawn) | inactive
37 | COc1ccc(-c2nn(-c3ccccc3)cc2CN2CCCO2)c(F)c1 | inactive
38 | Cc1cccc(NC(=O)N2CCC(CN3CCc4ccccc4C3)CC2)c1C | inactive
39 | COc1ccc(C(=O)/C=C/Nc2ccccn2)cc1 | inactive
40 | O=S(=O)(c1ccc(Cl)cc1)c1nnn2c1nc(NC1CCCC1)c1sccc12 | inactive
41 | Cc1nc(SCC(=O)N2CCN(c3ccccc3)CC2)[nH]c(=O)c1C | inactive
42 | COc1cccc(NC(=O)C(=O)NCC(c2ccc3c(c2)OCO3)N2CCN(C)CC2)c1 (stereo not drawn) | inactive
43 | CC(=O)Nc1cc(C(=O)NCc2ccc(F)cc2)ccc1Sc1ccc(F)cc1 | inactive
44 | COc1ccccc1Nc1nc(N)nc(CSC(=S)N2CCOCC2)n1 | inactive
45 | C=CCCC(=O)Nc1nc(C)c(-c2csc(Nc3ccc(Cl)cc3)n2)s1 | 63.1 µM (active)
46 | COc1ccc(OC)c(CNC(=O)Cn2nc(C)c3c(C)n(-c4ccc(C)cc4)nc3c2=O)c1 | 35.5 µM (active)

Row | SMILES | Potency
47 | COC(=O)c1ccc(NC(=O)c2cc(S(=O)(=O)N3CCC(C)CC3)cn2C)cc1 | inactive
48 | CCC(=O)N1CCc2cc(S(=O)(=O)NC(C(=O)NCCc3ccc(C)cc3)C(C)C)ccc21 (stereo not drawn) | inactive
49 | Cc1ccc(Cn2c(CNC(=O)Cc3cccc(C)c3)nc3cccnc32)cc1 | inactive
50 | COc1ccc(N2CCN(Cc3ccc(Br)s3)CC2)cc1 | 3.55 µM (active)
51 | O=C(C1=C(O)C(=O)N(c2ncccn2)C1c1cccs1)c1ccco1 (stereo not drawn) | 20 µM (active)
52 | CC(=O)c1nn(-c2ccc(OC(F)(F)F)cc2)nc1Nc1ccccc1 | inactive
53 | CCCCCCSc1ccc([C@@H]2[C@@H]3C(=O)N(CC)C(=O)[C@@H]3[C@]3(C(=O)OC)CCCCN23)cc1OC | 56.2 µM (active)
54 | CSc1nc(Nc2ccc(F)cc2)cc(-c2ccccc2)n1 | inactive
55 | Cc1ccc(Cl)cc1N1CCN(C(=O)c2cnc3c(-c4ccc(F)cc4)c(C)nn3c2C)CC1 | inactive
56 | CCOc1ccc(N(CC)S(=O)(=O)N2CCCC(C(=O)NCc3ccc(Cl)cc3)C2)cc1 (stereo not drawn) | inactive
57 | Cn1c(=O)c2c(n3c4ccccc4nc13)NC(=O)CC2c1cccc(Cl)c1 (stereo not drawn) | inactive
58 | O=[N+]([O-])c1cc(-c2nc(-c3ccccc3)no2)ccc1NCc1ccco1 | inactive
59 | COc1ccc(-c2nc3scc(CCNS(=O)(=O)c4cc(F)ccc4OC)n3n2)cc1OC | inactive
60 | CC(=O)c1ccc(NC(=O)CSc2nnc(NC(=O)Nc3ccccc3)s2)cc1 | inactive
61 | COc1cccc2cc(-c3nc(Cl)c4c5c(sc4n3)CC(C)CC5)c(=O)oc12 (stereo not drawn) | inactive
62 | CCn1c2ccccc2c2cc(NC(=O)COc3ccc(C)cc3C)ccc21 | inactive
63 | CCOC(=O)c1sc(NC(=O)CSc2nc(C)cc(C(F)(F)F)n2)c(C#N)c1C | 50.1 µM (active)
64 | CC(=O)Nc1cccc(NC(=O)CSc2cn(CC(=O)N3CCCC3)c3ccccc23)c1 | inactive
65 | CC1C(C)N(C(=O)CCl)c2ccccc2N1C(=O)CCl (stereo not drawn) | 28.2 µM (active)
66 | CC1CCCCN1Cc1c(O)ccc2c(=O)c(-c3cccc(Cl)c3)c(C(F)(F)F)oc12 (stereo not drawn) | inactive
67 | CC1(C)C2CCC1(C)C(OC(=O)c1ccc(O)cc1)C2 (stereo not drawn) | inactive
68 | Cc1ccc(S(=O)(=O)NCC(=O)N2CCN(c3ccccn3)CC2)cc1 | inactive
